Compounds with a hit are over-represented: about 21% of the library has one in this group of screens.
Shiga inhibitor: inhibitors of Shiga toxin in Vero cells; 290,000 tested, 9.2% active; inhibition, % at 38.7 µM; AID 2315; Vero cells, Shiga toxin protein synthesis inhibition reporter; in the data active means inhibition mostly above about 28%, no sharp cut-off; inactive means mostly below about 43%
Cycloheximide cs: counter-screen for Shiga toxin inhibitors: cycloheximide protein synthesis inhibition; cell reporter, cycloheximide protein synthesis inhibition counterscreen; max response, %; 300,000 tested, 12% active; AID 2314; in the data active means max response mostly above about 13%, no sharp cut-off; inactive means mostly below about 14%; further: read at 38.3 µM for the half of the compounds with a filed dose
Pf growth 48h: inhibits P. falciparum growth in the first generation, 48 h. Potency, µM (top dose mostly 28.7 µM), usual class: inhibitors. P. falciparum luciferase growth in erythrocytes, 48 h. 310,000 tested, 5.9% active
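In quantitative HTS format, infected erythrocytes bearing luciferase-reporter parasites were treated for a single generation at 37 C. Luminescence after adding detection reagent served as the growth measure.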
NS1 inh: blocks influenza NS1 protein function; Potency, µM (series often up to 46.1 µM); 270,000 tested, 0.4% active; AID 2326; calls by dose curve; further: actives are rising curves; nearly all actives have a fitted effect of over 50% in size
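A cell-based growth assay was used: compounds that relieve NS1-induced slow growth of budding yeast raise OD600. Assay medium was yeast nitrogen base with ammonium sulphate and -URA supplement, pH 6.0, with 2% galactose.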
Pf growth 96h: inhibits malaria parasite growth, 96 h. 320,000 tested, 6.9% active. Potency, µM (highest dose often 28.7 µM), most hits filed as inhibitors. P. falciparum luciferase reporter growth, 96 h
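Readout is luminescence from an integrated firefly luciferase in P. falciparum. Red cells, 2% hematocrit and 0.05% parasitemia final, were cultured with compound through two parasite generations (96 hours) at 37 C, 5% CO2.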
Giardia FBPA inh: Giardia lamblia aldolase inhibition | A8B2U2 | purified Giardia FBPA | Potency, µM (doses to about 59.6 µM), actives largely listed as inhibitors | 290,000 tested, 0.71% active | AID 2451; further: nearly all actives have a fitted effect of over 55% in size
Target sequence (A8B2U2 whole entry, looked up): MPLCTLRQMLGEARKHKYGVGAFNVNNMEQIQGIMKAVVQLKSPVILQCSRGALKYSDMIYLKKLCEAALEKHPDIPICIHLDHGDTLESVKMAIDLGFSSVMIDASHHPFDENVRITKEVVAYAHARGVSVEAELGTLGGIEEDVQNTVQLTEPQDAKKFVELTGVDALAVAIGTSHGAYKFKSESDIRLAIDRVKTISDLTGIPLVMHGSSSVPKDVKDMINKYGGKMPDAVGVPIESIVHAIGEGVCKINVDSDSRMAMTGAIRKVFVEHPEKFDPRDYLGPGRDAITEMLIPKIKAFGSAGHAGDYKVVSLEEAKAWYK
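Giardia FBPA (40 nM reagent) was preincubated 10 min at RT with compound (up to 57.5 uM final), then substrate plus GAPDH/TPI/NAD/arsenate coupling system with diaphorase/resazurin was added; resorufin fluorescence (525/598 nm) was read after 20 min.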
A number is an active result; . = inactive; ? = inconclusive; / = no result given; [ ] = remark or other dose. Unless noted, the call rests on the fitted dose curve; in most records, active means well fitted curve in the direction sought with a large enough effect; inconclusive means small, poorly fitted or top-dose-only effect, or another doubt; inactive means no such curve, though single readings can be large; an effect the other way counts as inactive or inconclusive.

SMILES | Shiga inhibitor | Cycloheximide cs | Pf growth 48h | NS1 inh | Pf growth 96h | Giardia FBPA inh
O=P(O)(c1ccc(Cl)cc1)c1ccc(Cl)cc1 | . | . | ? | . | ? | .
O=C(O)c1ccc(NC(=S)NC2CCCCC2)cc1 | . | . | . | . | ? | .
CC(C)C(=O)Nc1ccc(NC(=O)c2cccc(F)c2)cn1 | 76 | 22 | . | ? | . | .
O=C(N/N=C/c1ccc[nH]1)c1ccc2c(c1)OCO2 | 109.2 | 36.9 | . | / | . | .
COc1cccc(-c2cc(C(=O)NC3CC3)c3ccccc3n2)c1 | . | . | ? | . | . | /
O=C(N/N=C/c1cccnc1)c1ccc(O)cc1 | . | 19 | . | . | . | .
Cc1ccc(C(=O)NCCC2=CCCCC2)cc1S(=O)(=O)N1CCOCC1 | / | / | 12µM | / | ? | /
CCCCCCN(C(=O)CCCCCN1C(=O)NC(C2CCCCC2)C(C(=O)OCc2ccccc2)=C1C)C(C(=O)NCCCC)c1ccc(OCC(=O)OC)c(C(=O)OC)c1 (configuration not stated) | / | / | / | / | / | .
O=C(Cn1cnc2ccccc2c1=O)N1CCc2ccccc2C1 | . | 17 | . | / | . | .
COC(=O)CSc1nc2cc3c(cc2cc1C)OCO3 | 55 | 27 | . | . | . | .
CN(C)c1ccc(C2Nc3ccccc3C(=O)N2CCCN2CCOCC2)cc1 (configuration not stated) | 43 | 31 | ? | . | ? | .
CCOc1ccccc1NC(=O)COc1ccc2c(c1)OCO2 | 59 | . | . | . | . | .
COc1cc(C(CCN2CCCC(C)C2)c2c(OC)cc(OC)c3c(-c4ccccc4)cc(=O)oc23)cc(OC)c1OC (configuration not stated) | . | . | 7.4µM | . | 2.9µM | .
COc1cc(OC)c(NC(C)C(=O)N2CCCC2)cc1Cl (configuration not stated) | . | . | . | / | . | .
COc1cc(-c2cc(C(=O)N3CCN(c4ccccn4)CC3)c3ccccc3n2)cc(OC)c1OC | . | . | ? | . | . | .
COc1ccc(OCC(O)Cn2ccnc2C)cc1 (configuration not stated) | . | . | . | . | ? | .
COc1ccc(O)c(N)c1 | . | . | . | . | . | 3.54µM
N#CC1=C(N)OC2=C(C(=O)CCC2)C1c1cc2c(cc1Br)OCO2 (configuration not stated) | . | . | . | . | . | .
Cn1c(SCc2ccccn2)nnc1-c1ccncc1 | . | . | . | . | / | .
Cc1cc(NC(=O)c2cccc(F)c2)ncc1NC(=O)c1ccco1 | . | 21 | / | . | / | .
COC(=O)c1ccc(OC(=O)N2CCOCC2)cc1 | / | . | . | . | . | .
Cc1ccc(Nc2ccccc2)cc1 | . | 19 | . | . | ? | .
CCCc1ccc(-c2cc(C(=O)NC3=NCCS3)c3ccccc3n2)cc1 | 24 | 19 | . | . | . | .
COCCn1c(=O)[nH]c2cc(C(=O)Nc3cc(OC)c(OC)c(OC)c3)ccc2c1=O | . | . | ? | . | 5.2µM | .
O=C(c1cccc(-c2nnc(-c3ccccc3)o2)c1)N1CCCCC1 | 66 | 51 | . | . | . | .
SMILES | Shiga inhibitor | Cycloheximide cs | Pf growth 48h | NS1 inh | Pf growth 96h | Giardia FBPA inh
Cc1cccc(NC(=O)/C=C/c2ccc([N+](=O)[O-])s2)c1 | . | . | ? | . | 2.62µM | .
COc1ccccc1CN1CC2(CCN(C(=O)c3cc(C(F)(F)F)cc(C(F)(F)F)c3)CC2)C1 | / | / | / | / | / | .
C#CCCCO/N=C1/C[C@@H](O)[C@@H](O)[C@@H]2[C@@H]3C(=O)N([C@@H](C)c4ccccc4)C(=O)[C@H]3CC[C@H]12 | / | / | / | / | / | .[12.9 µM]
O=C(c1cccs1)N1CCN(C23CC4CC(CC(C4)C2)C3)CC1 | . | . | . | . | . | /
Cc1c(C(=O)N2CCOCC2)c(S(=O)(=O)Nc2ccc(OC(F)(F)F)cc2)c(C)n1C | . | . | . | . | . | .
CCOP(=O)(c1ccccc1)c1nc(-c2ccccc2C)oc1NCc1ccccc1 (configuration not stated) | . | . | 12µM | . | ? | .
O=C(/C=C/c1ccccc1)NC(=S)Nc1ccccc1O | 81.2 | 33.0 | . | . | . | .
CC(=O)c1cccc(NC(=O)N2CCC(NC(=O)C3CCCCC3)CC2)c1 | . | . | . | . | ? | .
O=P(O)(Cc1ccccc1)Cc1ccccc1 | / | . | . | . | ? | .
COc1cc(OC)cc(-c2sc3ccccc3c(=O)c2I)c1 | . | . | / | / | / | .
CO[C@@H]1COC(=O)[C@@H](C)NC(=O)C/C=C\[C@@H](C)[C@H](NS(=O)(=O)c2ccc(C)cc2)COC(=O)[C@H](C)NC(=O)C/C=C\[C@H]1C | / | / | / | / | / | .[12.9 µM]
COc1ccc(-c2cc(C(=O)N3CCN(c4ncccn4)CC3)c3ccccc3n2)c(OC)c1 | . | . | ? | . | 1.9µM | .
Cc1cccc(NC(=O)c2onc3c2CCCC3)n1 | . | 33 | . | . | . | .
CCCn1nnc(NC(=O)c2ccc(OCC)c(Cl)c2)n1 | . | 20 | 13µM | . | . | .
Cc1cc(O)c(C(C)C)cc1N=Cc1ccccc1O | . | . | ? | . | ? | 3.54µM
CCN(CC(=O)NCc1cccs1)C(=O)c1cccc(S(=O)(=O)Nc2ccc(OC)cc2)c1 | / | / | ? | / | . | /
COc1ccc(S(=O)(=O)Nc2cc(SCC(=O)O)c(O)c3ccccc23)cc1 | . | . | 4.1µM | . | ? | 7.9µM
COC1=CC(=O)C=C(OC)C1=O | / | / | / | / | / | 7.06µM
CC(=O)/C(=N\Nc1ccccc1)Sc1cccc2cccnc12 | . | . | . | . | ? | .
CN1CCCCC1Cn1cc(C(=O)c2cc([N+](=O)[O-])ccc2I)c2ccccc21 (configuration not stated) | . | . | / | / | / | .
Cc1c(NC(=O)c2cc3c(s2)-c2ccccc2OC3)cccc1[N+](=O)[O-] | . | 16 | . | . | . | .
CN(CCc1ccccn1)C(=O)c1cc(COc2ccc(F)cc2F)on1 | . | . | . | . | ? | /
Cc1ccccc1-c1noc(-c2ccccc2C(=O)NCC2CCCO2)n1 (configuration not stated) | . | . | . | . | . | .

High-throughput results (PubChem BioAssay)
